The list is not random: actives were taken first. Their share in the collection is about 1.2%.
SKN-1 inh: inhibitors of C. elegans SKN-1; C. elegans VP596 Pgst-4::GFP/RFP ratio, acrylamide-induced, 24 h; inhibition, % at 21.8 µM; 360,000 compounds, 0.49% hits;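 active means interference check ratio from 0.5 to 1.5 plus GFP to RFP signal ratio inhibition reaching or exceeding a fixed threshold, cut at about 30% in these data, passing the limit was not always enough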
Platelet DG rel: modulates dense granule release in human platelets. human platelet-rich plasma, SFLLRN dense granule ATP release, luminescence. 300,000 compounds, 0.22% hits. AID 1663. inhibition, %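 (compounds screened at 7.5 µM in platelet-rich plasma)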;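 active means mean replicate score, as percent of positive control, at or above 50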
CR mimetic SO: yeast age-related superoxide inhibition as caloric restriction mimetic. AID 2690. 330,000 compounds, 0.18% hits. S. cerevisiae aged cells, superoxide DHE fluorescence; stronger effect = lower value. superoxide response (% of plate mean), % at 10 µM;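 active means superoxide response under a set limit, about three screen SD below normal, cut at about 65% in these data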;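 further: yeast aged for seven days with compound at 30 °C before DHE staining; 100% = average MFI of all compound-treated wells on the plate with controls excluded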
ABCB6 inh MLPCN: inhibitors of human ABC transporter ABCB6 | fluorescence ratio to DMSO, % at 10 µM | AID 602162 | K562-ABCB6 porphyrin accumulation, flow cytometry, 1 h; stronger effect = lower value | Q9NP58 | 360,000 compounds, 0.19% hits;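 active means fluorescence ratio to DMSO below 75%, the collection mean minus 3 SD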;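 further: signal is porphyrin accumulated inside mitochondria; 100% equals median channel fluorescence of DMSO control wells; lower ratio means ABCB6 inhibition with less porphyrin fluorescence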
Target sequence (Q9NP58 whole entry, looked up): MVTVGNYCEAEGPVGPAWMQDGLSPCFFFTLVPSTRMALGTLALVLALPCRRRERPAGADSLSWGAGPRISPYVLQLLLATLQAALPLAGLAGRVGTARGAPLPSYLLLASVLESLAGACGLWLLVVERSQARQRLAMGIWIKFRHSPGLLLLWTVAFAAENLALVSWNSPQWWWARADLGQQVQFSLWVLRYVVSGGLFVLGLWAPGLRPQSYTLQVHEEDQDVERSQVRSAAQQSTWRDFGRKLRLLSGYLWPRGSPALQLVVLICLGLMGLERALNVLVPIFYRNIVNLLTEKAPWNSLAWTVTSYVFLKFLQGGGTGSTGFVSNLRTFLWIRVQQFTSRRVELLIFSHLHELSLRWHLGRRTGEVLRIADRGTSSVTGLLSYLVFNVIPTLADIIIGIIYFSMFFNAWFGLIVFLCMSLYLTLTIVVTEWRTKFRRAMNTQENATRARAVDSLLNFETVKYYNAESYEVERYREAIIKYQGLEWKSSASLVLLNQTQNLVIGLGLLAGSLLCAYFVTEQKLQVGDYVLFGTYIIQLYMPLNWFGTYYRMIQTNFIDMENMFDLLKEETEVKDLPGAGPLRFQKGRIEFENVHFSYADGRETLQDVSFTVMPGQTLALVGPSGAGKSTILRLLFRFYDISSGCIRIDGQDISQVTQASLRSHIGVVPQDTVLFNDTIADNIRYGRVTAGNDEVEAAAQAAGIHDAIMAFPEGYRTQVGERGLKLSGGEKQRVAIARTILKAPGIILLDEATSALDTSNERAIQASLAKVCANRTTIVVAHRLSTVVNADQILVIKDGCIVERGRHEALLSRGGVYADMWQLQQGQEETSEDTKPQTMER
VLA-4 inh: inhibition in a human VLA-4 binding assay; P13612; AID 2557; VLA-4 expressing cells, ligand binding flow cytometry; inhibition, % (about 7 µM as worked out from the volumes in the protocol); 330,000 compounds, 0.2% hits; in the data active means inhibition above about 50%
ABCB6 inh CP1: inhibitors of human ABC transporter ABCB6; shares compounds with ABCB6 inh MLPCN; K562-ABCB6 porphyrin accumulation, flow cytometry, 1 h; stronger effect = lower value; ratio response (% of DMSO), % at 10 µM; 700 tested, under 10 active; AID 602430;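 active means repeat-averaged ratio response below 75% of DMSO, the collection mean minus 3 SD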;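 further: median porphyrin fluorescence at 575 nm with 488 nm excitation from mitochondria; lower ratio means less porphyrin signal so ABCB6 inhibition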
Starred values were filed as active, the others as inactive.

Screening CCCCCCCCN1C(=O)[C@H](CC(=O)N2CCN(C(=O)c3ccco3)CC2)C[C@@]2(C(=O)OC)CC(C)(C)CC=C12 returned SKN-1 inh 0.
`COc1ccc(C2CC(c3ccc(OC)cc3OC(C)=O)=NN2C(=O)c2ccccc2)cc1` (stereo unspecified) gave SKN-1 inh 1, Platelet DG rel -4, CR mimetic SO 96, ABCB6 inh MLPCN 86 and VLA-4 inh 1.
`Cn1c(CN2CCN(C(=O)c3ccccc3)CC2)nc2cc([N+](=O)[O-])ccc21` gave SKN-1 inh 5, Platelet DG rel 1, CR mimetic SO 86, ABCB6 inh MLPCN 70*, VLA-4 inh -9 and ABCB6 inh CP1 95.
For CC(C)(C)OC(=O)Nc1ccccc1-n1nnnc1C(C(=O)c1ccc(F)cc1)N1CCOCC1 (stereo unspecified) the results were SKN-1 inh 5.
CC1(C)Oc2ccc3ccc(=O)oc3c2C[C@H]1O was read as SKN-1 inh -9, Platelet DG rel 1, CR mimetic SO 100, ABCB6 inh MLPCN 68*, VLA-4 inh 4 and ABCB6 inh CP1 94.
`CCCn1c(SCC(=O)Nc2ccc(C(=O)Nc3ccccc3OC)cc2)n[nH]c1=O` gave SKN-1 inh 3, Platelet DG rel -3, CR mimetic SO 99, ABCB6 inh MLPCN 68*, VLA-4 inh 2 and ABCB6 inh CP1 98.
Screening Cc1ccc(C)c(Cc2c(C)nc3c(C(=O)N4CCOCC4)cnn3c2C)c1 returned SKN-1 inh 0, Platelet DG rel -7, CR mimetic SO 120, ABCB6 inh MLPCN 93, VLA-4 inh 11 and ABCB6 inh CP1 101.
For O=C(CC[C@H]1O[C@@H](n2cnc3c(NC(=O)c4ccccc4)ncnc32)[C@H](O)[C@@H]1O)NCC1CCN(Cc2ccccc2)CC1 the results were SKN-1 inh -10 and ABCB6 inh MLPCN 95.
Cc1ccccc1CSCCNS(C)(=O)=O was read as SKN-1 inh 15, Platelet DG rel 9, CR mimetic SO 84, ABCB6 inh MLPCN 44*, VLA-4 inh 3 and ABCB6 inh CP1 105.
Screening COc1cccc(NC(=O)c2sc3nc4n(c(=O)c3c2C)CCC4)c1 returned SKN-1 inh 7, Platelet DG rel 0, CR mimetic SO 116, ABCB6 inh MLPCN 24*, VLA-4 inh -5 and ABCB6 inh CP1 102.
Screening O=c1[nH][nH]c2c1C(c1ccc(Cl)c(Cl)c1)OC(CCc1ccccc1)C2 (stereo unspecified) returned SKN-1 inh 19 and ABCB6 inh MLPCN 98.
For O=c1c(C(c2ccc(Br)cc2)c2c(O)nc3n(c2=O)CCS3)c(O)nc2n1CCS2 the results were SKN-1 inh -5, Platelet DG rel 8, CR mimetic SO 105, ABCB6 inh MLPCN 74*, VLA-4 inh 7 and ABCB6 inh CP1 102.
Screening O=C(c1cccs1)N1CCC(c2nc3c(nnn3Cc3c(Cl)cccc3Cl)c(=O)[nH]2)CC1 returned SKN-1 inh 5, Platelet DG rel -13, CR mimetic SO 102, ABCB6 inh MLPCN 96, VLA-4 inh 0 and ABCB6 inh CP1 100.
`Cc1ccc(F)c(S(=O)(=O)NC(=O)C2(C)CCN2C(=O)C2(c3ccc(Cl)cc3)CC2)c1` (stereo unspecified) gave SKN-1 inh -6, ABCB6 inh MLPCN 975 and ABCB6 inh CP1 99.
`Cc1c(C(=O)N(Cc2ccccc2)Cc2cccs2)cnn1-c1ccc(Cl)cc1` gave SKN-1 inh 6, Platelet DG rel -8, CR mimetic SO 93, ABCB6 inh MLPCN 14*, VLA-4 inh 4 and ABCB6 inh CP1 100.
`CC1(C(=O)NS(=O)(=O)c2ccc(Cl)cc2)CCN1C(=O)C1(c2ccc(Cl)cc2)CCC1` (stereo unspecified) gave SKN-1 inh -3, ABCB6 inh MLPCN 97 and ABCB6 inh CP1 99.
`Cc1ccc(S(=O)(=O)Cn2cnnn2)cc1` gave SKN-1 inh -6, Platelet DG rel 1, CR mimetic SO 98, ABCB6 inh MLPCN 60*, VLA-4 inh 27 and ABCB6 inh CP1 100.
Screening COc1ccc(N2CCN(C(CNC(=O)c3ccc4c(c3)OCO4)c3cccnc3)CC2)cc1 (stereo unspecified) returned SKN-1 inh -9, Platelet DG rel 20, CR mimetic SO 96, ABCB6 inh MLPCN 108 and VLA-4 inh -4.
`COC(=O)c1ccc(NC(=O)COc2ccc(S(=O)(=O)N3CCCCC3)cc2)cc1` gave SKN-1 inh 0, Platelet DG rel 5, CR mimetic SO 112, ABCB6 inh MLPCN 70*, VLA-4 inh 1 and ABCB6 inh CP1 97.
`COc1cc(/C=N/NC(=O)CCN2CCN(c3ccccc3)CC2)cc(OC)c1OC` gave SKN-1 inh -2, Platelet DG rel 3, CR mimetic SO 110, ABCB6 inh MLPCN 102 and VLA-4 inh 22.
For CC1(Oc2ccc(-n3ccnc3)cc2)CCN(Cc2cccn2-c2nccs2)C1 (stereo unspecified) the results were SKN-1 inh 21 and ABCB6 inh MLPCN 92.
`COc1ccc(OC)c(S(=O)(=O)N2CCC(C(=O)NCc3ccccn3)CC2)c1` gave SKN-1 inh 1, Platelet DG rel 1, CR mimetic SO 99, ABCB6 inh MLPCN 73*, VLA-4 inh 13 and ABCB6 inh CP1 96.
Screening CCOc1ccc(C2Nc3ccccc3NC3=C2C(=O)CC(C)(C)C3)cc1OC (stereo unspecified) returned SKN-1 inh 14, Platelet DG rel 0, CR mimetic SO 109, ABCB6 inh MLPCN 66*, VLA-4 inh 8 and ABCB6 inh CP1 99.
For CC(C)Nc1nc(Nc2ccc(C(N)=O)cc2)c2sccc2n1 the results were SKN-1 inh -10 and ABCB6 inh MLPCN 96.
Screening CC(=O)c1cccc(NC(=O)C2(C)Cc3c(-c4cccc(C(F)(F)F)c4)ccnc3O2)c1 (stereo unspecified) returned SKN-1 inh 3, ABCB6 inh MLPCN 76 and ABCB6 inh CP1 100.
`CCCOc1ccc(N2C(=O)CC(N3CCOCC3)C2=O)cc1` (stereo unspecified) gave SKN-1 inh 0, Platelet DG rel 2, CR mimetic SO 106, ABCB6 inh MLPCN 98 and VLA-4 inh 6.
`CCN1C(=O)c2ccccc2S(=O)(=O)c2ccc(C(=O)NCCCN(CC(C)C)CC(C)C)cc21` gave SKN-1 inh 12, Platelet DG rel 2, CR mimetic SO 80, ABCB6 inh MLPCN 66*, VLA-4 inh 2 and ABCB6 inh CP1 101.
CCN(Cc1ccccc1)Cc1c(C)[nH]c2c(C)c(C)ccc2c1=O was read as SKN-1 inh -16, Platelet DG rel -2, CR mimetic SO 101, ABCB6 inh MLPCN 55*, VLA-4 inh -3 and ABCB6 inh CP1 99.
Screening CCCCCCCCN1C(=O)[C@H](CC(=O)N2CCN(C(=O)OCC)CC2)C[C@@]2(C(=O)OC)CC(C)(C)CC=C12 returned SKN-1 inh -4.
Screening Cc1cccc(CS(=O)(=O)c2ncc(Cl)c(C(=O)Nc3c(C)cccc3C)n2)c1 returned SKN-1 inh 7, Platelet DG rel 4, CR mimetic SO 84, ABCB6 inh MLPCN 100, VLA-4 inh -4 and ABCB6 inh CP1 94.
`CC1(C(=O)Nc2cccnc2)Cc2c(-c3ccc4c(c3)OCO4)ccnc2O1` (stereo unspecified) gave SKN-1 inh 6, ABCB6 inh MLPCN 94 and ABCB6 inh CP1 99.
CC1CCCN(S(=O)(=O)c2ccc(C(=O)Nc3nnc(C4=COCCO4)o3)cc2)C1 (stereo unspecified) was read as SKN-1 inh 2, Platelet DG rel -4, CR mimetic SO 99, ABCB6 inh MLPCN 98 and VLA-4 inh -22.

High-throughput results: PubChem, several laboratories
